From PubChem BioAssay
The source made the active and inactive calls.

Experiments:
[1] = binders of probe aFSTL3 on microarray, primary screen, stem cell growth factor project, biochemical, small-molecule microarray, fluorescence 635/667 (AID 1064); details: higher = more signal;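 also: measures binding of the biotinylated anti-FSTL3 antibody to printed compounds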
[2] = binders from COS7 lysate, DM2A8 probe, primary screen, torsin A project, cell lysate, small-molecule microarray, fluorescence 635/667 (AID 1065); details: higher = more signal, COS7 lysate expressing mutant human TOR1A
[3] = binders of probe aFGF2 on microarray, primary screen, stem cell growth factor project, biochemical, small-molecule microarray, fluorescence 635/667 (AID 1067); details: higher = more signal;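 also: measures binding of biotinylated aFGF2 protein to printed compounds on slides; z-score merges feature fluorescence and signal-to-noise across triplicate slides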
[4] = binders of probe aFGF10 on microarray, primary screen, stem cell growth factor project, biochemical, small-molecule microarray, fluorescence 635/667 (AID 1071); details: higher = more signal;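 also: score merges 667 nm spot intensity and signal to noise from triplicate slides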
[5] = target: Neurogenic locus notch homolog protein 2 (Homo sapiens) (UniProt Q04721); experiment: Notch2 binders on small-molecule microarrays, primary screen, biochemical, small-molecule microarray, 635 nm fluorescence, stem cell growth factors (AID 1073); details: Notch2 binding, higher = more signal
Chain of Neurogenic locus notch homolog protein 2 (Homo sapiens) (Q04721 whole entry, looked up, canonical isoform): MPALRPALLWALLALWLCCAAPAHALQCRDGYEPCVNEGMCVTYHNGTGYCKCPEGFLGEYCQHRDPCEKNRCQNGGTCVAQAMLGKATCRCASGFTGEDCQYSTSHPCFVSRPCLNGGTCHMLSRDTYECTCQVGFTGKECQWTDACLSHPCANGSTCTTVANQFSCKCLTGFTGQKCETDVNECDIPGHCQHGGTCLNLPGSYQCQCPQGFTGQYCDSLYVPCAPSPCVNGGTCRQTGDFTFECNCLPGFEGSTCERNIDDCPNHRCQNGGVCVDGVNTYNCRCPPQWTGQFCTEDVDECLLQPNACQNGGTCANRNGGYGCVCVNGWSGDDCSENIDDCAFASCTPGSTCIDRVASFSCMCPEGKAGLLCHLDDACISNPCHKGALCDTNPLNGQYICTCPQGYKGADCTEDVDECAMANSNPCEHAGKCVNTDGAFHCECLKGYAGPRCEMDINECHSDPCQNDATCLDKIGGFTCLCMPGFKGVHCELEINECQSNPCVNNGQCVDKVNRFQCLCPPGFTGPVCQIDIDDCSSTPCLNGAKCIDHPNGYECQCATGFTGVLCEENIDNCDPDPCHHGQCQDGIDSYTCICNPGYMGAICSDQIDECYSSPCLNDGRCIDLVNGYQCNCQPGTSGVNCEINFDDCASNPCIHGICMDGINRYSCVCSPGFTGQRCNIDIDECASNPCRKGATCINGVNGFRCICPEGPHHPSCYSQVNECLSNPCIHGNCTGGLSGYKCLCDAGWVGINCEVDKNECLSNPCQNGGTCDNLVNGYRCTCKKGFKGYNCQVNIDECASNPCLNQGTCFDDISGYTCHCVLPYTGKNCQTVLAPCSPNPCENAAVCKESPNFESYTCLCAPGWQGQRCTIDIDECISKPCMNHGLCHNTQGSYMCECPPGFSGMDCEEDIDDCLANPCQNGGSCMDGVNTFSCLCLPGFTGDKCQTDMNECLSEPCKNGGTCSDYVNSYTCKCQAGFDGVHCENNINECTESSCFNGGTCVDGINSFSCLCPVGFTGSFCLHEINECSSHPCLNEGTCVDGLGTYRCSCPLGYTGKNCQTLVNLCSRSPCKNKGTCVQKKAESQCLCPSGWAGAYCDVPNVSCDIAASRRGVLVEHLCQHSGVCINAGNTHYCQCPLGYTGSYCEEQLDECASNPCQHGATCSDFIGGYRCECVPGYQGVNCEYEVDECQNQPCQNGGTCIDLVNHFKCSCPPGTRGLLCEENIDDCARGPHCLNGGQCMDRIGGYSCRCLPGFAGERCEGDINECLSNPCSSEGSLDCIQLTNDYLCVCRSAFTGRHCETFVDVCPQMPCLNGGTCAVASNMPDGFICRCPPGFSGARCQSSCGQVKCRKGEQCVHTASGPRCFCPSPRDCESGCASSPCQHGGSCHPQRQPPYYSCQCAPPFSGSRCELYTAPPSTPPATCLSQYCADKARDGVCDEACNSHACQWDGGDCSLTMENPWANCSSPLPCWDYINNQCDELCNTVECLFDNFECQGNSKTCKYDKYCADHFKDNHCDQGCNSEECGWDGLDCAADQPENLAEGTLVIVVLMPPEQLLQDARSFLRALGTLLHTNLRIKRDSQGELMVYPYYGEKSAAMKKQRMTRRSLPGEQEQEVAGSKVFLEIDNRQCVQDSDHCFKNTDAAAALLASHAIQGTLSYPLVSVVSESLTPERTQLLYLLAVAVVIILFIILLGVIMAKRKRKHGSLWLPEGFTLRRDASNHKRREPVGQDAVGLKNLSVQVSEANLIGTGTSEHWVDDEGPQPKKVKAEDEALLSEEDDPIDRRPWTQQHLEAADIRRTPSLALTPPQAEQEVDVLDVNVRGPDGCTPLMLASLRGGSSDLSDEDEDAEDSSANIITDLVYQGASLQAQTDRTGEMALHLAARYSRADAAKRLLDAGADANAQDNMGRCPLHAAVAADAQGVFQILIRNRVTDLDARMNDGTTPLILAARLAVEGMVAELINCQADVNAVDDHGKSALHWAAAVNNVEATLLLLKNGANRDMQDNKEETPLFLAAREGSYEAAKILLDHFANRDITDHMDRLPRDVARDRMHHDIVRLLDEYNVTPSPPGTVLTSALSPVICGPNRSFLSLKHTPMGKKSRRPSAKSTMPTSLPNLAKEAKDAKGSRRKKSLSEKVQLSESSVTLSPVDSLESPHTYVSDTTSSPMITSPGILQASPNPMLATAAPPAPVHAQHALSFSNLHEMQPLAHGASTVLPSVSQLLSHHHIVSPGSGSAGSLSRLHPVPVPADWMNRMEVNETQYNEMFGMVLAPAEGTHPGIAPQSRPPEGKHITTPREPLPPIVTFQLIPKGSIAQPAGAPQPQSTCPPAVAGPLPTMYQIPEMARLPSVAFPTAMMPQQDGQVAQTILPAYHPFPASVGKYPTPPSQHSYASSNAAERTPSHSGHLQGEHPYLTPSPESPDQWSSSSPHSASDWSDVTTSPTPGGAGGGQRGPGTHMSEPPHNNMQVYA

[6] = target: Pro-neuregulin-1, membrane-bound isoform (Homo sapiens) (UniProt Q02297); experiment: NRG1 binders on small-molecule microarrays, primary screen, psychiatric disease protein project, biochemical, small-molecule microarray, fluorescence 635/667 (AID 1075); details: NRG1 binding, 635 nm fluorescence, higher = more signal;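 also: score combines 667 nm spot fluorescence with signal to noise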
Chain of Pro-neuregulin-1, membrane-bound isoform (Homo sapiens) (Q02297 whole entry, looked up, the tested form may be a part, canonical isoform): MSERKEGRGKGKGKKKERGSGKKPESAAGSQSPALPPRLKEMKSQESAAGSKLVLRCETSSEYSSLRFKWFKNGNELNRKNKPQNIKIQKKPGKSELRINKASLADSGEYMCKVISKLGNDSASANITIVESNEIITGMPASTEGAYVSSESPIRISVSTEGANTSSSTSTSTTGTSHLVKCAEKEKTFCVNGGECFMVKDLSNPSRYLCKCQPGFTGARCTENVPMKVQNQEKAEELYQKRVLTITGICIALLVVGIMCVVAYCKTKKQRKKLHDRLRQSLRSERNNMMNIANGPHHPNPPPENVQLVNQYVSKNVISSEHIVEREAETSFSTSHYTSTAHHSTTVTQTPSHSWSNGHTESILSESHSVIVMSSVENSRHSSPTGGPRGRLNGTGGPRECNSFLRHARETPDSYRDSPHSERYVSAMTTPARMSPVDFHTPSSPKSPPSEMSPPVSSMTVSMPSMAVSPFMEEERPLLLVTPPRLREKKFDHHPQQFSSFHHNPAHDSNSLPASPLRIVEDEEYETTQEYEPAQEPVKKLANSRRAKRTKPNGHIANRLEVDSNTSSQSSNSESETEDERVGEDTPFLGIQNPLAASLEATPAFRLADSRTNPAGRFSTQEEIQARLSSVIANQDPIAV

[7] = tested on: Neuregulin-1 EGF-like domain; experiment: binders of neuregulin-1 EGF-like domain, primary screen, biochemical, small-molecule microarray, 635 nm fluorescence (AID 1081); details: small-molecule microarray binding, higher = more signal;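 also: binding of the protein to compounds printed on small-molecule microarray slides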
[8] = FRG1 promoter luciferase signal modulators, primary screen, FRG1 inhibition for FSHD, cell-based, C2C12 myotubes, firefly/Renilla luciferase, luminescence (AID 1084); details: higher = more signal, called active from +8 up or from −8 down
[9] = binders of probe aFST on microarray, primary screen, stem cell growth factor project, biochemical, small-molecule microarray, fluorescence 635/667 (AID 1086); details: higher = more signal;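 also: score merges 667 nm fluorescence with signal-to-noise of each printed compound spot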
[10] = binders of probe aHhip on microarray, primary screen, stem cell growth factor project, biochemical, small-molecule microarray, fluorescence 635/667 (AID 1087); details: higher = more signal;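 also: score merges spot fluorescence at 667nm with spot signal to noise ratio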

Row | Compound | composite z-score [1] | composite z-score [2] | composite z-score [3] | composite z-score [4] | composite z-score [5] | composite z-score [6] | composite z-score [7] | z-score [8] | composite z-score [9] | composite z-score [10]
1 | COCCCNC(=O)[C@@H]1c2ccccc2C(=O)N(c2ccc(C)cn2)[C@H]1c1ccc(CO)cc1 | 1.02 | -1.72 | -0.294 | -0.286 | -1.58 | 0.825 | -0.54 | 0.183 (inactive) | -0.939 | -0.233
2 | COCCCNC(=O)[C@]1(CCS(=O)(=O)c2ccccc2)N=C(c2ccc(OCCCO)cc2)O[C@@H]1c1ccccc1 | -0.0225 | 1.05 | 0.124 | 0.786 | 1.57 | 2.12 | 1.22 | -1.91 (inactive) | 1.26 | -0.166
3 | CCCN1C(=O)[C@@]2(Cc3ccccc3)N=C(c3ccc(OCCCO)cc3)O[C@H]2c2ccccc21 | -0.0679 | 0.802 | -0.047 | 0.186 | 0.498 | 0.602 | 1.12 | -1.25 (inactive) | -0.0754 | -0.0573
4 | COCCOC(=O)N1C(=O)[C@@]2(c3cc(C#CCC(C(=O)OC)C(=O)OC)ccc31)[C@H](C(=O)N1CCCCCCC1)[C@H]1C(=O)O[C@H](c3ccccc3)[C@H](c3ccccc3)N1[C@@H]2c1ccc(O)cc1 | 2.64 | 0.745 | 0.146 | 0.344 | 1.26 | 1.33 | 1.25 | 0.741 (inactive) | 2.37 | 0.801
5 | CCC[C@@H]1C[C@@]1(CCC)[C@@H](NC(=O)c1cccs1)c1ccc(Cl)cc1 | 1.38 | -0.553 | -0.0861 | -0.092 | -1.6 | 0.161 | -0.405 | -2.04 (inactive) | -0.711 | -0.254
6 | COc1cccc(C[C@H]2C[C@@H](CO[Si](C(C)C)(C(C)C)C(C)C)N3C(=O)[C@]4(C(C)=O)O[C@]23[C@H]2C(=O)N(C)C(=O)[C@H]24)c1 | -0.46 | 0.395 | -0.021 | 0.407 | 0.797 | 0.143 | 0.996 | 0.165 (inactive) | 0.421 | -0.0618
7 | COC(=O)[C@@]1(Cc2ccc(OC)cc2)[C@H]2c3cc(C(=O)N(C)C)n(CCF)c3C[C@H]2CN1C(=O)c1ccccc1 | 0.999 | 0.245 | 0.0398 | 0.419 | 1.66 | 1.97 | 1.33 | -1.11 (inactive) | 0.98 | 0.31
8 | CCOC(=O)C[C@H]1[C@H](OC(=O)c2ccccc2-c2ccccc2)[C@@H](NC(=O)c2ccccc2)c2cc(OCCCO)ccc2N1C(=O)Cc1ccc(OC)cc1 | -0.205 | -0.0688 | -0.0569 | 0.149 | 0.585 | -0.323 | -0.191 | 0.57 (inactive) | -0.0579 | -0.204
9 | CC(C)(C)OC(=O)CC[C@]1(C(=O)N2CCCCC2)N=C(c2ccc(OCCCO)cc2)O[C@H]1c1ccccc1CN=[N+]=[N-] | -0.193 | 1.29 | 0.347 | 1.14 | 1.65 | 1.89 | 1.38 | -2.88 (inactive) | 0.821 | -0.574
10 | C=C(CCCC)/C(=C/C[C@H](OC(=O)c1ccncc1)c1ccc(CO)o1)c1cc(C(=O)OC)ccc1OC | -0.293 | 1.83 | -0.116 | 0.418 | 0.822 | 1.01 | 1.26 | -0.906 (inactive) | 0.381 | 0.0722
11 | COc1ccc([Si](C)(C)[C@@H]2[C@@H](CCO)O[C@]3(C(=O)N(Cc4cccc(N5C(=O)COc6ccccc65)c4)c4ccccc43)[C@H]2C)cc1 | 0.0857 | -0.183 | -0.072 | 0.492 | 0.0822 | 1.18 | 0.818 | -1.22 (inactive) | -0.287 | -0.164
12 | O=C1CSC(c2cccc([N+](=O)[O-])c2)N1c1ccccc1 (stereo not given) | 0.315 | -0.0123 | -0.0161 | 0.508 | 0.839 | 0.146 | 0.979 | -0.239 (inactive) | -0.0692 | -0.0994
13 | CN(C)CCCC[C@@H]1NC(=O)[C@H]2C[C@@H](C(=O)NCCCCCCNC(=O)CS)[C@@H](c3ccc(O)cc3)N2C1=O | 0.0462 | 0.576 | -0.116 | 0.165 | -0.549 | 0.848 | 1.11 | 1.15 (inactive) | -0.337 | -0.125
14 | CCCCC(=C=CC[C@H](O)c1ccccc1OCCO)C[C@H](O)c1ccccn1 | -0.0078 | 1.07 | -0.116 | -0.0673 | -0.285 | 0.466 | 0.376 | -1.38 (inactive) | 0.0552 | -0.456
15 | CCN(CC)c1ccc(N2CC=CC34O[C@@H]5/C=C\CCCOC(=O)C5[C@H]3C(=O)N(CCCCCO)[C@@H]4C2=O)cc1 (stereo not given in full) | 0.0158 | -1.53 | -0.205 | -1.03 | -1.2 | 1.04 | 0.516 | 0.609 (inactive) | -0.663 | -0.0994
16 | CC1(C)[C@@H]2CC(C(O)C3C=CC4C(=O)N(c5ccccc5)C(=O)C4N3Nc3ccccc3F)=C[C@@H]1C2 (stereo not given in full) | -0.168 | 0.159 | -0.0092 | 1.03 | 1.54 | 1.28 | 1.14 | -3.65 (inactive) | 0.955 | -0.228
17 | COc1ccc([Si](C)(C)[C@@H]2[C@@H](CC(=O)N(CCO)Cc3ccccc3)O[C@]3(C(=O)N(Cc4ccc(N5CCOC5=O)cc4)c4ccccc43)[C@H]2C)cc1 | 0.149 | 0.181 | -0.093 | 0.222 | 0.294 | 0.567 | 1.1 | -0.153 (inactive) | 0.389 | 0.113
18 | COC(=O)C(CC#Cc1ccc2c(c1)[C@]1(C(=O)N2)[C@H](c2ccc(OCCO)cc2)N2[C@H](c3ccccc3)[C@H](c3ccccc3)OC(=O)[C@H]2[C@@H]1C(=O)O)C(=O)OC | 0.915 | 0.831 | 0.102 | 0.727 | 0.85 | 2.03 | 1.26 | -0.434 (inactive) | 1.37 | 0.398
19 | C[N+](C)(C)CCCCCCNC(=O)[C@@H]1C[C@@H]2C(=O)NCC(=O)N2[C@@H]1c1ccc(O)cc1 | -0.416 | 1.27 | -0.116 | 0.391 | -0.149 | 1.51 | 1.43 | 2.8 (inactive) | 0.0022 | -0.0088
20 | COc1ccc(C#Cc2ccc3c(c2)[C@]2(C(=O)N3)[C@H](C(N)=O)[C@H]3C(=O)O[C@H](c4ccccc4)[C@H](c4ccccc4)N3[C@@H]2c2ccc(O)cc2)cc1 | -0.302 | 1.1 | -0.0183 | 0.665 | 0.477 | 1.57 | 1.38 | -0.891 (inactive) | 0.722 | -0.0581
21 | CCOC(=O)C1=CCC(c2cccc(Cl)c2)O1 (stereo not given) | -0.267 | 0.491 | -0.0036 | 0.0428 | 0.105 | 1.06 | 0.575 | -0.242 (inactive) | 0.0826 | -0.131
22 | O=C1N(CCS(=O)(=O)c2ccccc2)c2ccccc2[C@H]2OC(c3ccc(OCCCO)cc3)=N[C@@]12CCS(=O)(=O)c1ccccc1 | 2.15 | 0.625 | 0.415 | 0.202 | 1.5 | 1.38 | 1.36 | -0.938 (inactive) | 1.43 | 0.772
23 | C[C@H]1NC(=O)C([C@@H](C)OCc2ccccc2)NC(=O)[C@@]23C(=O)N[C@@H](Cc4ccccc4)C2[C@H](C)[C@@]2(C)O[C@H]2C3/C=C/CC/C=C/CNC1=O (stereo not given in full) | -0.0367 | 0.245 | 0.0304 | 0.263 | 0.258 | -0.178 | -0.248 | 0.428 (inactive) | 0.114 | 0.127
24 | C=CCNC(=O)[C@H]1[C@@H]2C(=O)O[C@@H](c3ccccc3)[C@@H](c3ccccc3)N2[C@@H](c2ccc(O)cc2)[C@]12C(=O)N(C(=O)OCCOC)c1ccc(C#CC3(O)CCCCCC3)cc12 | 0.228 | 0.494 | 0.0789 | 0.875 | 0.793 | 1.2 | 1.27 | 0.168 (inactive) | 0.229 | 0.142
25 | COc1ccc(CCNC(=O)[C@@H]2c3ccccc3C(=O)N(Cc3ccccc3)[C@H]2c2ccc(CO)cc2)cc1 | 0.262 | 1.24 | -0.0866 | -0.101 | -0.117 | -0.0744 | 1.2 | -2.26 (inactive) | 0.0887 | 3.74
26 | CC(C)CCC[C@@H](C)[C@H]1CC[C@@]2(C)C3=C(CC[C@]12C)[C@@]1(C)CC[C@H](OC(=O)c2ccc(N)cc2)C(C)(C)C1CC3 (stereo not given in full) | -0.219 | 0.481 | -0.145 | 0.448 | 0.558 | -0.0202 | 0.649 | -1.35 (inactive) | 0.0576 | -0.406
27 | COC(=O)C(CC#Cc1ccc2c(c1)[C@]1(C(=O)N2)[C@H](C(=O)N2CCc3cc(OC)c(OC)cc3C2)[C@H]2C(=O)O[C@H](c3ccccc3)[C@H](c3ccccc3)N2[C@@H]1c1ccc(O)cc1)C(=O)OC | 0.145 | 0.305 | 0.0276 | 0.734 | 1.32 | 1.69 | 1.35 | 1.77 (inactive) | 0.288 | 0.644
28 | CCCCC(O)C1C=CC2C(=O)N(Cc3ccccc3)C(=O)C2N1n1cnnc1 (stereo not given) | -0.246 | 0.095 | 0.0311 | 0.22 | 0.225 | 1.1 | 1.08 | 0.2 (inactive) | 0.437 | 0.312
